The full ranking holds about 35,000 sequences; the median of “fluorescence intensity (a.u.)” is about 10,000, and the highest 2% start at about 52,000. The list comes from a sample in which the highest values are over-represented; it also holds similar and randomly drawn sequences.

This experiment has as its target T1, OsWOX13 (Oryza sativa, UniProt Q5QMM3 1-267).
T1 sequence: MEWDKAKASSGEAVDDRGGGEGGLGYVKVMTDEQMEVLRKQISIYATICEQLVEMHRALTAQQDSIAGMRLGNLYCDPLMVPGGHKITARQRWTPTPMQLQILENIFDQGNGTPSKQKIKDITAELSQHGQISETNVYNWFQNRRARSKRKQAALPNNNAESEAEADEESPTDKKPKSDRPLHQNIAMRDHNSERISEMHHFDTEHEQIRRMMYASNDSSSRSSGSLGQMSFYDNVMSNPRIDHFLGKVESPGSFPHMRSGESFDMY
Briefly: protein-binding microarray (RPBM); PBS, 2% BSA, 51.3 ng/ul salmon testes DNA, 50 uM zinc acetate, 200 nM TF, 25 C, 1 h; high values mean tight binding. As to conditions: protein: recombinant; tags: N-terminal polyhistidine and DsRed monomer fusion (pET32a); label: CyDye5-dUTP incorporated in the synthesized complementary strand; 3' TTTTT single-stranded linker to array surface; dsDNA, one strand shown. A digest of the protocol: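 Ni–NTA purification followed expression in E. coli BL21-CodonPlus of transcription factors fused N-terminally to a polyhistidine tag and DsRed. At 200 nM in PBS with 2% BSA, salmon testes DNA and 50 µM zinc acetate, the protein was incubated for 1 h at 25 °C with a custom Agilent array that had been primer-extended with Cy5-dUTP and blocked with 2% BSA. After washing, the array was read on an Axon 4000B scanner. The binding signal is per-feature fluorescence intensity in arbitrary units.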
With “TTCTCATTTTATTTAATTTAAAAGTAATTTATTACATGTTCGGAGTCACCTAGTGCAG”, the binding signal is 11600 fluorescence intensity (a.u.).

Regarding “TTAATTAGGTTTAATAGATTCATCTCGCAGTTTACAGGCACGGAGTCACCTAGTGCAG”, the binding signal is 18500 fluorescence intensity (a.u.).

Consider “CGTGTGCAGTGCAGTGATGATTGAGAAAGGCCATGCCATACGGAGTCACCTAGTGCAG”, for which the binding signal was 3900 fluorescence intensity (a.u.).

In the case of “CTTTAATTAATTTAACTGCCATTATTATGTACTTTCAGAGCGGAGTCACCTAGTGCAG”, the binding signal is 63200 fluorescence intensity (a.u.).

Turning to “ACGTTTAATATTTATAATTAATTTTCAAACATCCGATGTGCGGAGTCACCTAGTGCAG”, the binding signal was 19300 fluorescence intensity (a.u.).

For the sequence “TGTGAAAATGGATAATTAAGGGATCCCAAAGACCCATAAGCGGAGTCACCTAGTGCAG”, the binding signal was 10800 fluorescence intensity (a.u.).

Take “TGCTTTGATTTTACGTCACATACACATGGTGATGCTTCAACGGAGTCACCTAGTGCAG”: the binding signal was 6250 fluorescence intensity (a.u.).

Consider “ATCAATCAATCAATCAATCAGCAAAGAGCATCCCAAACAACGGAGTCACCTAGTGCAG”, for which the binding signal is 33900 fluorescence intensity (a.u.).

Consider “CGTTTAATTGTGTATATATATAGCCACATTAAAGTACACACGGAGTCACCTAGTGCAG”, for which the binding signal was 11100 fluorescence intensity (a.u.).

Consider “GGCTATTTCGTCCCAATTACCAATGGGCTAATTTTGGATCCGGAGTCACCTAGTGCAG”, for which the binding signal is 5000 fluorescence intensity (a.u.).

As to “TTGTAAATGACTGATTTGGATGTGAATTAATCGTTGTTGTCGGAGTCACCTAGTGCAG”, the binding signal was 28400 fluorescence intensity (a.u.).

Regarding “ATCACCGACTAATTAATTAATTAATTAATCATCCTTGATTCGGAGTCACCTAGTGCAG”, the binding signal was 38800 fluorescence intensity (a.u.).

Turning to “CTTAAATCATGATGATTTTATTGGTTGTTGGCATGCACAGCGGAGTCACCTAGTGCAG”, the binding signal was 30500 fluorescence intensity (a.u.).

In the case of “TTTGATTGAGATTGATAATAACCTGCTGTAACTTAGCGAACGGAGTCACCTAGTGCAG”, the binding signal was 61100 fluorescence intensity (a.u.).

Turning to “CTGATTGATTTAGCGGCTCAACATATATACCAAGGCGGCGCGGAGTCACCTAGTGCAG”, the binding signal was 61100 fluorescence intensity (a.u.).

Take “ATCAAATCATATGTTAGATTGATCCTTCAATTAGTTAATTCGGAGTCACCTAGTGCAG”: the binding signal was 24400 fluorescence intensity (a.u.).

With “TTTAATTAATTTGTTAAATTTTCTGATCGGAATGAGCGGTCGGAGTCACCTAGTGCAG”, the binding signal was 63700 fluorescence intensity (a.u.).

For the sequence “GATCAAATTAATAGGTAACCCGCTGGTCAAACCTATGGGTCGGAGTCACCTAGTGCAG”, the binding signal was 18000 fluorescence intensity (a.u.).

Regarding “CTGATTGATTCGTAATAGTAGAATAGGACATGTTACCATACGGAGTCACCTAGTGCAG”, the binding signal was 64500 fluorescence intensity (a.u.).

“GACTTTAATGATGCTGACACCGGCTTAATTAGTATTGCGGCGGAGTCACCTAGTGCAG”: the binding signal is 8560 fluorescence intensity (a.u.).

With “ATCAATTTTAAAATTAAATTTTAATTTTAAATTTTGAATTCGGAGTCACCTAGTGCAG”, the binding signal is 26900 fluorescence intensity (a.u.).

Consider “CTGGAATGAGTGGTGGTTGATTGTTTAGTGTTTACTGTTCCGGAGTCACCTAGTGCAG”, for which the binding signal was 18500 fluorescence intensity (a.u.).

As to “GAGTTATGATTTGTTACAATAATTGTAACTTATTGTAAAGCGGAGTCACCTAGTGCAG”, the binding signal is 27900 fluorescence intensity (a.u.).

These data come from PMC7819943, “Rice protein-binding microarrays: a tool to detect cis-acting elements near promoter regions in rice”.
